Rows were chosen to be rich in hits. Some 4.5% of all compounds tested hit in one or more screens of this group.
Mdm2-MdmX inh – inhibitors of human Mdm2-MdmX association, primary screen, cell-based, luminescence, split luciferase, SaOS-2, uHTS; hit rate 3% among 330,000; SaOS-2 split-luciferase Mdm2/MdmX complementation; Protein Mdm4 (Homo sapiens) + E3 ubiquitin-protein ligase Mdm2 (Homo sapiens), …; inhibition, % at 8 µM;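 active = inhibition of at least 50% at 8 µM in the primary screen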
Target sequence (O15151 whole entry, looked up): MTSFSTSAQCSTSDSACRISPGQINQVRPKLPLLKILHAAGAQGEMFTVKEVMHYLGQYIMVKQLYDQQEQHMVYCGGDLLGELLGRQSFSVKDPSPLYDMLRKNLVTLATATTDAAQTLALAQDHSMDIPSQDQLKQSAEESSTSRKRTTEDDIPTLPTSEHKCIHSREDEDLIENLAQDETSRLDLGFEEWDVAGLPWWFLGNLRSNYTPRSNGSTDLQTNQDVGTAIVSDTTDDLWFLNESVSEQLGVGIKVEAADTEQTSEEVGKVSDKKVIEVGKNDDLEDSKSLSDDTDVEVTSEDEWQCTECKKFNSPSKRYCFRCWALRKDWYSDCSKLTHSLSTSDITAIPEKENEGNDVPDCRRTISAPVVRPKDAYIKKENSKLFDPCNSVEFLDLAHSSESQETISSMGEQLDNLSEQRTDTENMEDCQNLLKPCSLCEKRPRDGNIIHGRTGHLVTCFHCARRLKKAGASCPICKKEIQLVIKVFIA
Target sequence (Q00987 whole entry, looked up): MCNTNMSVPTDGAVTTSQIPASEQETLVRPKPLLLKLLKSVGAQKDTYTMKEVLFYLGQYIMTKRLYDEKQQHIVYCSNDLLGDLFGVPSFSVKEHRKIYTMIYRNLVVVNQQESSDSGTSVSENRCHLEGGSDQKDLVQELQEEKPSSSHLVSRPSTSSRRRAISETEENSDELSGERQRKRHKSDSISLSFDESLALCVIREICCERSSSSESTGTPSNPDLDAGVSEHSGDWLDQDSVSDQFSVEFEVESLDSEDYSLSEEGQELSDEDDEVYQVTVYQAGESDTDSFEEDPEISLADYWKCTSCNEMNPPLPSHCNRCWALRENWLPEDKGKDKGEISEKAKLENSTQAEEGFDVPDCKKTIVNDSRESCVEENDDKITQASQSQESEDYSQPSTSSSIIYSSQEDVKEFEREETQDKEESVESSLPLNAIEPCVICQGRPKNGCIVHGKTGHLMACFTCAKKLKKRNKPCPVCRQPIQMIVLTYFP
697 NFkB inh – inhibitors of PMA/ionomycin-induced NF-kB reporter, 697 cells, primary screen, B-cell NF-kB inhibitor project, cell-based, luminescence, uHTS; AID 435022, 2010; 697 B-cell NF-kB luciferase reporter, 16 h; inhibition, % at 4 µM; hit rate 0.33% among 330,000; in the data active = inhibition above about 35%
Beta apoptosis – inhibitors of cytokine-induced beta cell apoptosis, primary screen, luminescence; INS-1E cytokine-induced death, ATP luminescence, 48 h; percent of positive-control rescue, neutral wells zero; protection from apoptosis, % (concentration not given with the values); hit rate 0.8% among 300,000;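 active = Every replicate reaches about 75%, or at least half do and their mean reaches it too, limit read from the data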;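 also: 0% = cytokine-treated negative control wells and 100% = positive control rescue; higher means more ATP so stronger rescue from cytokine killing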
Gli-Sufu antag – Gli-Sufu pathway antagonists, primary screen, luciferase luminescence, Sufu-KO-LIGHT cells, uHTS | Sufu-KO-LIGHT fibroblasts, Gli luciferase reporter luminescence | inhibition, % at 5 µM | hit rate 0.74% among 340,000;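 active = inhibition above about 55%, limit read from the data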;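 also: 0% = DMSO-treated cells and 100% = wells with medium but no cells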
CSC inhib – cancer stem cell viability inhibitors, primary screen, luminescence. inhibition, % at 7.5 µM. hit rate 1.1% among 300,000. cancer stem cell-like cells viability; in the data active = inhibition above about 75%; tested in HMLE shEcad cells
Jurkat NFkB inh – inhibitors of induced NF-kB luciferase reporter, primary screen, TCR NF-kB activation inhibitor project, cell-based, luminescence, uHTS | Jurkat, PMA/ionomycin-induced NF-kB luciferase reporter | inhibition, % at 4 µM | hit rate 0.53% among 330,000 | AID 435003, 2010; in the data active = inhibition above about 50%
Mdm2-MdmX conf – Mdm2-MdmX complex disruptors, retested hits, confirmation, luminescence, single concentration. shares compounds with Mdm2-MdmX inh. Mdm2-MdmX binding, luminescent assay. inhibition, % at 8 µM. hit rate 55% among 10,000. AID 489028, 2010; in the data active = inhibition above about 40%
FLuc counter – full-length luciferase signal inhibition, confirmation, counter-screen for Mdm2/MdmX interaction inhibitor project, cell-based, single concentration, SaOS-2 | hit rate 77% among 6,200 | SaOS-2 full-length luciferase counterscreen, luminescence | inhibition, % at 8 µM | shares compounds with Mdm2-MdmX inh;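 active = mean inhibition at 8 µM reaching about 37%, which flags the compound as non-specific, limit read from the data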;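 also: p53-null SaOS-2 cells with luciferase driven by a doxycycline-inducible promoter; compound on cells about two nights before reading with doxycycline added after day one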
Starred values were filed as active, the others as inactive.

`CCOc1cc(NC(=O)c2ccccn2)c(OCC)cc1NC(=O)c1ccc(Cl)cc1` gave Mdm2-MdmX inh 56*, 697 NFkB inh -16, Beta apoptosis 21, Gli-Sufu antag 13, CSC inhib -5, Jurkat NFkB inh 16 and Mdm2-MdmX conf 18.
Screening CCCN(CCC)CCCNC(=O)c1cc2c(=O)n(CC)c3ccccc3c2s1 returned Mdm2-MdmX inh 71*, 697 NFkB inh 10, Beta apoptosis 5, Gli-Sufu antag 21, CSC inhib 5, Jurkat NFkB inh -18, Mdm2-MdmX conf 58* and FLuc counter 59*.
For Cc1ccc(NC(=O)c2cc3c(=O)oc4ccc(C)cc4c3s2)nc1 the results were Mdm2-MdmX inh 75*, 697 NFkB inh 21, Beta apoptosis 33, CSC inhib 1, Jurkat NFkB inh 13 and Mdm2-MdmX conf 12.
CCOc1cc(-c2cc(-c3ccccc3)nc(N)c2C#N)ccc1O was read as Mdm2-MdmX inh 76*, 697 NFkB inh 19, Gli-Sufu antag 18, Jurkat NFkB inh 21, Mdm2-MdmX conf 61* and FLuc counter 95*.
`COc1ccc(Nc2oc(COc3ccccc3OC)nc2C#N)cc1` gave Mdm2-MdmX inh 68*, 697 NFkB inh 11, Beta apoptosis 6, Gli-Sufu antag 35, CSC inhib 1, Jurkat NFkB inh 5, Mdm2-MdmX conf 64* and FLuc counter 72*.
For Cc1ccc(S(=O)(=O)N(C(=O)c2ccco2)c2cc3sc(=O)oc3c3ccccc23)cc1 the results were Mdm2-MdmX inh 16, 697 NFkB inh -13, Beta apoptosis 53, Gli-Sufu antag 7, CSC inhib 46 and Jurkat NFkB inh -4.
Screening CCn1c2c(c3cc(OCC(C)C)ccc31)CCCC2=O returned Mdm2-MdmX inh 16, 697 NFkB inh 28, Beta apoptosis -1, Gli-Sufu antag 0, CSC inhib 32 and Jurkat NFkB inh 8.
`O=C(N[C@@H](Cc1ccccc1)C(=O)OCc1ccccc1)c1nc[nH]c1C(=O)N1CCN(c2ccccc2)CC1` gave Mdm2-MdmX inh 65*, 697 NFkB inh -42, Beta apoptosis -3, Gli-Sufu antag -2, CSC inhib 8, Jurkat NFkB inh -12 and Mdm2-MdmX conf -15.
Screening CCOc1ccc(-c2nnc(SCC(=O)Nc3ccc4c(c3)c3ccccc3n4CC)n2N)cc1 returned Mdm2-MdmX inh 71*, 697 NFkB inh -22, Beta apoptosis 71, Gli-Sufu antag 5, CSC inhib 52, Jurkat NFkB inh -6, Mdm2-MdmX conf 71* and FLuc counter 23.
Cc1cc(/C=N/NC(N)=S)c(C)n1-c1ccc(Cl)c(Cl)c1 was read as Mdm2-MdmX inh 17, 697 NFkB inh 11, Beta apoptosis 32, Gli-Sufu antag 40, CSC inhib 45 and Jurkat NFkB inh 20.
For COc1cc(/C=C2\SC(=S)N(CCC(=O)NC3CCCC3)C2=O)cc(OC)c1OC the results were Mdm2-MdmX inh 44, 697 NFkB inh 8, Beta apoptosis -7, Gli-Sufu antag -13, CSC inhib -6 and Jurkat NFkB inh 19.
`Cc1ccc(NC(=O)Nc2nnc(Cc3ccc(F)cc3)s2)cc1` gave Mdm2-MdmX inh 55*, 697 NFkB inh -6, Beta apoptosis -7, Gli-Sufu antag -16, CSC inhib 60, Jurkat NFkB inh -27 and Mdm2-MdmX conf 32.
For CCOc1ccc(Nc2nnc(SCc3nc4ccccc4c(=O)[nH]3)s2)cc1 the results were Mdm2-MdmX inh 63*, 697 NFkB inh -14, Beta apoptosis 16, Gli-Sufu antag 8, CSC inhib 14, Jurkat NFkB inh -7 and Mdm2-MdmX conf 23.
`COc1ccccc1NC(=O)COC(=O)c1cc2ccccc2cc1O` gave Mdm2-MdmX inh 3, 697 NFkB inh 7, Beta apoptosis -3, Gli-Sufu antag -5 and Jurkat NFkB inh 4.
Cc1ccc(N(CC(=O)NCCc2ccccc2)C(=O)CCC(=O)Nc2cc(C)ccn2)cc1 was read as Mdm2-MdmX inh 21, 697 NFkB inh 11, Beta apoptosis 4, Gli-Sufu antag 22, CSC inhib -13 and Jurkat NFkB inh -11.
COC(=O)c1c(C)n(-c2ccccc2)c2ccc(O)cc12 was read as Mdm2-MdmX inh 27, 697 NFkB inh 10, Beta apoptosis -2, Gli-Sufu antag -8, CSC inhib 13 and Jurkat NFkB inh 7.
Screening Cc1nc2cc(-c3ccccc3)sc2c(=O)n1N returned Mdm2-MdmX inh 62*, 697 NFkB inh 9, Beta apoptosis inconclusive, Gli-Sufu antag 34, CSC inhib 13, Jurkat NFkB inh 35, Mdm2-MdmX conf 56* and FLuc counter 30.
`CC(C)N(C(=O)COC(=O)c1ccccc1C(=O)c1ccc(Cl)c([N+](=O)[O-])c1)C(C)C` gave Mdm2-MdmX inh 82*, 697 NFkB inh -11, Beta apoptosis 2, Gli-Sufu antag 4, CSC inhib -1, Jurkat NFkB inh -7 and Mdm2-MdmX conf 23.
CC(=O)c1ccc(NC(=O)COC(=O)c2nc(Cl)ccc2Cl)cc1 was read as Mdm2-MdmX inh 14, 697 NFkB inh 1, Beta apoptosis -1, Gli-Sufu antag 3, CSC inhib -7 and Jurkat NFkB inh 11.
`c1coc(C2=NC(c3ccco3)C(c3ccco3)N2)c1` (stereo not given) gave Gli-Sufu antag -10.
`CN1C(=O)C(O)(CC(=O)/C=C\c2ccc3c(c2)OCO3)c2ccccc21` (stereo not given) gave Mdm2-MdmX inh 55*, 697 NFkB inh -9, Beta apoptosis -4, Gli-Sufu antag 5, CSC inhib 2, Jurkat NFkB inh 11 and Mdm2-MdmX conf -2.

Compound activity as filed in PubChem.
